Measured values from PubChem BioAssay (NCI).
The panel holds about 83,000 compounds, 20% with a hit somewhere; the sample as a whole holds those more often.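 For each line, cells grew in 96-well plates with the test compound present at a single concentration for 48 hours.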 A number with no mark means an inactive call. Active and inactive are the calls of the source. Rule for the calls: active = growth percent below 10; inactive = the rest.

Columns and labels:
Assay in all cases: NCI-60 one-dose screen, 48 h (100 = growth as untreated, 0 = no growth, -100 = all killed)
Settings in all cases: 10 µM unless noted
SK-MEL-2 melanoma = test system: SK-MEL-2 melanoma
EKVX NSCLC = test system: EKVX NSCLC
SN12C renal = test system: SN12C renal
UO-31 renal = test system: UO-31 renal
TK-10 renal = test system: TK-10 renal
ACHN renal = test system: ACHN renal
CAKI-1 renal = test system: CAKI-1 renal
A498 renal = test system: A498 renal
CCRF-CEM leukemia = test system: CCRF-CEM leukemia
SR leukemia = test system: SR leukemia
RPMI-8226 leukemia = test system: RPMI-8226 leukemia
OVCAR-8 ovarian = test system: OVCAR-8 ovarian
OVCAR-5 ovarian = test system: OVCAR-5 ovarian
OVCAR-4 ovarian = test system: OVCAR-4 ovarian
SK-OV-3 ovarian = test system: SK-OV-3 ovarian
IGROV1 ovarian = test system: IGROV1 ovarian
OVCAR-3 ovarian = test system: OVCAR-3 ovarian
HS 578T breast = test system: HS 578T breast
MOLT-4 leukemia = test system: MOLT-4 leukemia
NCI/ADR-RES ovarian = test system: NCI/ADR-RES ovarian

| SMILES | growth (SK-MEL-2 melanoma) | growth (EKVX NSCLC) | growth (SN12C renal) | growth (UO-31 renal) | growth (TK-10 renal) | growth (ACHN renal) | growth (CAKI-1 renal) | growth (A498 renal) | growth (CCRF-CEM leukemia) | growth (SR leukemia) | growth (RPMI-8226 leukemia) | growth (OVCAR-8 ovarian) | growth (OVCAR-5 ovarian) | growth (OVCAR-4 ovarian) | growth (SK-OV-3 ovarian) | growth (IGROV1 ovarian) | growth (OVCAR-3 ovarian) | growth (HS 578T breast) | growth (MOLT-4 leukemia) | growth (NCI/ADR-RES ovarian) |
| --- | --- | --- | --- | --- | --- | --- | --- | --- | --- | --- | --- | --- | --- | --- | --- | --- | --- | --- | --- | --- |
| COc1ccccc1Nc1cc(O)c2c(=O)cc(-c3ccccc3)oc2c1 | 13.7% | 57.4% | 36.6% | 46.6% | 66.3% | 50.8% | 41.3% | 11.6% | 7.29% (active) | 5.75% (active) | 16.4% | 32.4% | 78.1% | 65.6% | 50.7% | 51.4% | 5.9% (active) | 45.6% | – | – |
| CCC1(CC)NC(=O)c2c(c3ccc(Cl)c(Cl)c3n2C)C1C#N (centres undefined) | 115% | 95.5% | 84% | 70.5% | 127% | 95.5% | 66.6% | 84.9% | 19.4% | 5.94% (active) | 88.6% | – | 81.4% | 91.8% | 91.7% | 74.6% | 94.6% | 97.1% | – | – |
| CCCOc1nc(SCCC)nc2c1cnn2-c1ccccc1 | 86.8% | 97.3% | 98.7% | 91.9% | 149% | 111% | 105% | 134% | 92.9% | – | 152% | 99.2% | 89.2% | 99.6% | 106% | – | 94.8% | 126% | 141% | 96% |
| O=C1Nc2ccccc2/C1=C\c1cccc(/C=C2/C(=O)Nc3ccccc32)n1 | -34% (active) | -37.9% (active) | 8.35% (active) | -82.5% (active) | -59.3% (active) | -100% (active) | -80.7% (active) | -77.7% (active) | -51.9% (active) | – | -48.7% (active) | -6.07% (active) | -69.5% (active) | 11.6% | – | -66.8% (active) | -89.6% (active) | -39.2% (active) | -30% (active) | 16.1% |
| O=C(Nc1ccccc1)Oc1ccccc1-c1ccccc1 | 93.2% | 96.5% | 98.5% | 57.7% | 94.1% | 99.9% | 88.2% | 75.3% | 95.8% | – | 96.5% | 98.4% | – | – | 80.1% | 107% | 106% | 93.3% | – | 99.9% |
| Cn1c2c(Cl)c(Cl)ccc2c2cc(N)[nH]c(=O)c21 | 116% | 59.9% | 92% | 54.4% | 120% | 82.6% | -23.4% (active) | 56.5% | 81.3% | – | 94.9% | 73.7% | 66.2% | 87.2% | 92.2% | 54.7% | 86.2% | 51.5% | – | 74.6% |
| O=C1/C(=C/c2ccc(O)cc2)COc2ccc(-c3ccccc3)cc21 | 66.9% | 105% | 76.2% | 42.9% | 83.9% | 86% | 132% | 100% | -25.2% (active) | – | -29.7% (active) | 71.9% | 102% | 100% | 107% | 51.6% | 56.5% | 88.2% | – | 78.2% |
| COc1ccc(C(=O)c2cc3c(N)c(C(=O)Nc4cccc5ccccc45)sc3nc2C)cc1 | 37.4% | 36% | 22.5% | 36.3% | 60.5% | 30.5% | 20.9% | -7.9% (active) | 8.02% (active) | -11.9% (active) | 5.61% (active) | -5.04% (active) | 39.9% | 37.2% | – | 23.8% | -7.2% (active) | 11.3% | – | 8.37% (active) |
| COc1cc2nc(-c3ccc(C#N)cc3)[nH]c(=O)c2cc1OC | 128% | 98.7% | 91.7% | 97.4% | 271% | 118% | 92% | 120% | 188% | – | 135% | 102% | 102% | 113% | 112% | 113% | 109% | 106% | – | 98.7% |
